This note sets out measurements from PubChem BioAssay (EPA / NIEHS).

The source holds several records for some structures; these can differ, active in one and inactive in another. Active and inactive are the calls of the source. How the source made its calls: active means hit-call score of the fitted dose curve at least 0.9, where 1 is the maximum; inactive means score below 0.9.

This assay in a line: BSK_hDFCGF_Proliferation: Cell Proliferation Assessment in the BioMAP Diversity Plus: hDFCGF Assay (AID 2283059).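 Further: curves fitted for both rise and fall of signal versus DMSO baseline.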 To be noted: primary human foreskin fibroblasts. As for the experimental part:
BSK_hDFCGF is a cell-based, multiplexed-readout assay that uses foreskin fibroblast, a human skin primary cell, with measurements taken at 24 hours after chemical dosing in a 96-well plate.BSK_hDFCGF_Proliferation is an assay component measured in the BSK_hDFCGF assay. It measures […] related to cell proliferation using Sulforhodamine staining technology.Data from the assay component BSK_hDFCGF_Proliferation was analyzed into 1 assay endpoint. This assay endpoint, BSK_hDFCGF_Proliferation, was analyzed with bidirectional fitting relative to DMSO as the negative control and baseline of activity. Using a type of viability reporter, measures of total protein for gain or loss-of-signal activity can be used to understand the viability at the cellular-level. Furthermore, this assay endpoint can be referred to as a secondary readout, because this assay has produced multiple assay endpoints where this one serves a viability function. To generalize the intended target to other relatable targets, this assay endpoint is annotated to the cell cycle intended target family, where the subfamily is proliferation.
The levels of cell surface (or secreted, indicated by the prefix "s") biomarker endpoints were measured by ELISA. Overt cytotoxicity to cells in confluent adherent cultures (all systems other than the BT system) was assessed by measuring total protein levels using sulforhodamine B (SRB) staining in parallel cultures at the time of biomarker measurements, indicated as SRB endpoints. For proliferation assays for adherent cell types, individual cell types are cultured at sub-confluence and relative cell numbers quantified by SRB staining at time points optimized for each system (48 h: 3C and CASM3C systems; 72 h: BT and HDF3CGF systems; 96 h: SAg system). SRB was performed by staining cells with 0.1% SRB after fixation with 10% TCA and reading wells at 560 nm.Viability and proliferation of PBMC (T cells) was quantified by Alamar Blue reduction for the SAg and BT systems. For PBMC viability (referred to as PBMC Cytotoxicity within the assay endpoint names), cells were plated (75,000/well in a 96-well plate) and then chemical samples added for 1 h before addition of activators, SEB and TSST-1 (20 ng/mL final concentration each). Cells were incubated for 90 h. Then, Alamar Blue (20 uL/well) (Invitrogen, Cat DAL1100) was added for 6 h, and the plates were read with a fluorescence microplate reader at 546/580 nm (excitation/emission). For PBMC proliferation, cells were plated and activated as above but incubated for only 16 h prior to addition of Alamar Blue. Plates were read after 6 h.
Turning to `OC[C@H]1O[C@@](CO)(O[C@H]2O[C@H](CO)[C@@H](O)[C@H](O)[C@H]2O)[C@@H](O)[C@@H]1O`, the result was inactive. Same read-out and setting: to `CC[C@H](C)C(=O)O[C@H]1C[C@H](O)C=C2C=C[C@H](C)[C@H](CC[C@@H](O)C[C@@H](O)CC(=O)O)[C@H]21` belongs “inactive”; to `OC(Cn1cncn1)(Cn1cncn1)c1ccc(F)cc1F`, “inactive”; to `CCOC(N)=O`, “inactive”. For the compound `Cn1cc[nH]c1=S`, the result was inactive. One may read the AC50 as the concentration giving half of the maximal activity seen. With `NC(=O)NN=Cc1ccc([N+](=O)[O-])o1`, the AC50 was 27.8 µM (active). Regarding `CC(C)C(=O)Nc1ccc([N+](=O)[O-])c(C(F)(F)F)c1`, the result was inactive. The same measure, in the same setting: next, `CC1(C)C(=O)N(Cl)C(=O)N1Cl`: “inactive”. Still for that read-out and setting: to `CCCOc1ccc(S(=O)(=O)N2CCN(CC)CC2)cc1-c1nc2c(CC)n(Cc3ccccn3)nc2c(=O)[nH]1` belongs “inactive”. Turning to `FC(F)=C(F)C(F)(F)C(F)(F)C(F)(F)C(F)(F)C(F)(F)C(F)(F)F`, the outcome was inactive. For the compound `CCCCCCCCCCCCCCCCOS(=O)(=O)O`, the AC50 was 5.25 µM (active). Same read-out and setting: to `COc1cc2c(c(OC)c1OC)-c1ccc(OC)c(=O)cc1[C@@H](NC(C)=O)CC2` belongs 1 µM (active).

`FC(F)(F)C(F)(F)C(F)(F)C(F)(F)C(F)(F)C(F)(F)I`: the AC50 is 50.7 µM (active) and the result was inactive. Turning to `FC(F)(F)COC(OCC(F)(F)F)OCC(F)(F)F`, the result was inactive. The same measure, in the same setting: next, `CC(C)CC(C)O` (stereo not given): “inactive”. Still for that read-out and setting: to `O=C(O)c1ccc2c(c1)nc(C(=O)NC1CCN(C3CC3)CC1)n2Cc1cc(-c2ccc(Cl)s2)on1` belongs “inactive”; to `NC(=O)N1c2ccccc2C=Cc2ccccc21`, “inactive”; to `CCCCCCCCN(C)C`, “inactive”. As for `CCCc1ccccc1`, the outcome was inactive.

For the compound `OC[C@H]1O[C@@H]2O[C@H]3[C@H](O)[C@@H](O)[C@@H](O[C@H]4[C@H](O)[C@@H](O)[C@@H](O[C@H]5[C@H](O)[C@@H](O)[C@@H](O[C@H]6[C@H](O)[C@@H](O)[C@@H](O[C@H]7[C@H](O)[C@@H](O)[C@@H](O[C@H]1[C@H](O)[C@H]2O)O[C@@H]7CO)O[C@@H]6CO)O[C@@H]5CO)O[C@@H]4CO)O[C@@H]3CO`, the outcome was inactive.

Consider `CCOc1ccc2[nH]cc(C(=O)NCc3ccccc3)c(=O)c2n1`, for which the outcome was inactive. Consider `COc1cc(C(C)C)c2c(c1)S(=O)(=O)N(COc1cc(=O)n3cccc(OCCN4CCCCC4)c3n1)C2=O`, for which the AC50 is 5.44 µM (active). Regarding `O=C(O)[C@H](O)[C@@H](O)C(=O)O`, the outcome was inactive. In the case of `C=CN1CCCC1=O`, the result was inactive.

As for `O=c1[nH]cnc2c1ncn2[C@H]1CC[C@@H](CO)O1`, the result was inactive. Take `O=C(O)c1cccc(C(=O)O)c1`: the outcome was inactive. Still for that read-out and setting: to `O=S1(=O)CCCO1` belongs “inactive”; to `C[Si](C)(C)C(F)(F)C(F)(F)C(F)(F)F`, “inactive”; to `Cc1ccc(S(=O)(=O)NC(=O)NN2CCCCCC2)cc1`, “inactive”. Still for that read-out and setting: to `COCc1nnc(-c2ccc[n+]([O-])c2)n1-c1c(Cl)c(Cl)cc2[nH]c(=O)c(=O)[nH]c12` belongs “inactive”; to `CCCCCCCC/C=C\CCCCCCCC(=O)OC[C@@H](O)[C@H]1OC[C@H](O)[C@H]1O`, “inactive”. Regarding `C=CCc1cc(S(=O)(=O)c2ccc(O)c(CC=C)c2)ccc1O`, the AC50 was 9.21 µM (active). As to `O=C(O)c1cccc(C[C@@H]2COc3ccc(OCc4nc5cc(F)ccc5s4)cc3[C@@H]2O)c1`, the result was inactive. As for `Cc1nccn1-c1ccc(Sc2cccc(C3(C(N)=O)CCOCC3)c2)cc1`, the AC50 was 4.15 µM (active). Same read-out and setting: to `CCN(CC)C(=S)SSC(=S)N(CC)CC` belongs 1.41 µM (active). As for `CC(=O)c1ccccc1`, the result was inactive.

In the case of `Cc1nc(-c2ccccn2)ncc1C(=O)Nn1cc(C)c2cc(F)ccc21`, the result was inactive. Same read-out and setting: to `Cc1cccc(O)c1C` belongs “inactive”. On the same count and under the same terms, to `COS(C)(=O)=O` belongs “inactive”.
